# 12-LOX inh: Primary qHTS assay for inhibitors of human arachidonate 12S-lipoxygenase (ALOX12): Round 2. purified 12hLO, xylenol orange hydroperoxide absorbance. 580,000 compounds, 1.1% hits. Potency, µM (titrated, usually from 108 µM), without a hit: at the top dose activity change, negative = inhibition, usual class: inhibitors; also: potency is read from the fitted curve at half-maximal effect; % is scaled to controls: 0 for no effect and ±100 for the full control effect
#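 Hydroperoxide product was detected by ferrous iron/xylenol orange as the 573 to 405 nm absorbance ratio. Arachidonic acid at 40 uM (final) was turned over for 30 min at room temperature by 150 nM human 12hLO, pH 7.0 Hepes buffer, after 15 min compound preincubation.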
# Nrf2 inh: Nrf2 qHTS screen for inhibitors; Potency, µM (highest dose often 46 µM), inactives show top-dose activity change, negative = inhibition, actives largely listed as inhibitors; A549 ARE-Fluc reporter, luciferase luminescence, 18-24 h; 360,000 compounds, 2.1% hits; also: potency is read from the fitted curve at half-maximal effect; % is scaled to controls: 0 for no effect and ±100 for the full control effect; nearly all actives have a fitted effect of over 60% in size
#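 Nrf2 activity is the BugLite luminescence, read 15 min after reagent at room temperature, following CellTiter-Fluor cytotoxicity readout (30 min, 37C). Compound titrations were applied for 18-24 h to 5000 A549 ARE_Fluc cells/well in 5% FBS OPTI-MEM.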
# A549 viability: Nrf2 qHTS screen for inhibitors: counterscreen for cytotoxicity; A549 ARE-Fluc cells, CellTiter-Fluor viability, 18-24 h; Potency, µM (top dose mostly 46 µM), inactives show top-dose activity change, negative = cytotoxicity, most hits filed as inhibitors; 390,000 compounds, 0.16% hits; AID 504648, 2011; also: potency is read from the fitted curve at half-maximal effect; % is scaled to controls: 0 for no effect and ±100 for the full control effect
#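 A549 ARE-Fluc cells in 5% FBS OPTI-MEM, 5000 cells/well, rested 2 h then exposed to compounds in concentration-response for 18-24 h at 37 °C. Viability by CellTiter-Fluor fluorescence (Ex 405/Em 525) after 30 min; luciferase luminescence (BugLite, 15 min, RT) read afterwards.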
# LDHA block: qHTS assay for inhibitors of human lactate dehydrogenase; L-lactate dehydrogenase A chain (Homo sapiens), P00338; activity change, % (values are at about 110 or 230 µM); AID 1347041, 2019; 480,000 compounds, 0.15% hits; purified LDHA, NADH/diaphorase-resazurin fluorescence; hits give low values; in the data active = activity change below about -30%; inconclusive = mostly about -25% to -30%;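 also: plate controls were DMSO wells for no effect and wells without enzyme for full effect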
#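 Enzyme activity of human lactate dehydrogenase 5 (2 nM; 0.06 mM NADH, 0.2 mM pyruvate, 5 min, RT) is measured via a resazurin/diaphorase fluorescence readout of residual NADH.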
# ERG Ets-DNA blk: qHTS for Small Molecule Inhibitors of the ERG Ets/DNA interaction. 370,000 compounds, 0.028% hits. Potency, µM (series often up to 76.9 µM), for inactives: top-dose FP activity, negative = inhibition, usual class: inhibitors. fluorescence polarization, His-ERG Ets domain / labelled DNA. Transcriptional regulator ERG (Homo sapiens), P11308; active = well fitted inhibition curve with a large enough effect in the polarisation, with a control signal flat; inconclusive = small, poorly fitted or top-dose-only effect, or effect the other way, or a change in a side signal; inactive = no such curve, though single readings can be large or run the other way; the % refers to the polarisation;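 also: polarization taken with two DNA probes labelled with fluorescein and Texas red; potency is read from the fitted curve at half-maximal effect; % of control where 0% means no effect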
# Target sequence (P11308 whole entry, looked up, the tested form may be a part): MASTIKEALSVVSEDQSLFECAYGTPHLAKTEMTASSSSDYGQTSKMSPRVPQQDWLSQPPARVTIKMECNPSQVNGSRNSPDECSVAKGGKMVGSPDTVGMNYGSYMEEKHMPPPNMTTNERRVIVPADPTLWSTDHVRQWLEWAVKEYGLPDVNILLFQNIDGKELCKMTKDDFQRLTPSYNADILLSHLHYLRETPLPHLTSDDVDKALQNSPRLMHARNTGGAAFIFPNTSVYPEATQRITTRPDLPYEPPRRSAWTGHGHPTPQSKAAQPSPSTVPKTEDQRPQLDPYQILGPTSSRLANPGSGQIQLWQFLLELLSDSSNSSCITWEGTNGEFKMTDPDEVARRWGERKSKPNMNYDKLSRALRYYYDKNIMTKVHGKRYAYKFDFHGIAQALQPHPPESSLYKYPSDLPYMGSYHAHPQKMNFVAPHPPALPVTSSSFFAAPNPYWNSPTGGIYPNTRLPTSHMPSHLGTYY
#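 His-tagged ERG Ets domain (1 uM in the protein solution; 300mM KCl, 50mM Tris-HCl, 1mM EDTA, 1mM DTT, pH 7.5) received compound, then a probe mix of 5 nM fluorescein-DNA and 100nM Texas-615-DNA. Fluorescence polarization was read for both dyes.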
# Nrf2 ARE act: qHTS of Nrf2 Activators. AREc32 ARE-luciferase reporter (MCF7-derived line), luminescence, 24 h. Potency, µM (top dose mostly 46.1 µM), without a hit: at the top dose activation, usual class: activators. 410,000 compounds, 0.31% hits; also: potency is read from the fitted curve at half-maximal effect; % of control where 0% means no effect; nearly all actives have a fitted effect of over 65% in size
#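 Luciferase luminescence (Steady-Glo, 30 min at room temperature) served as the read-out of ARE activation in AREc32 cells treated with compounds for 24 hr at 37 deg C.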
# Starred values were filed as active, the others as inactive; ? = inconclusive; nt = no result given. Most compounds without a hit are left out; they make up all but 2.7% or so of the library. Unless noted, calls follow the shape of the dose curve; as a rule, active = well fitted curve in the direction sought with a large enough effect; inconclusive = small, poorly fitted or top-dose-only effect, or another doubt; inactive = no such curve, though single readings can be large; an effect the other way counts as inactive or inconclusive.
SMILES,12-LOX inh,Nrf2 inh,A549 viability,LDHA block,ERG Ets-DNA blk,Nrf2 ARE act
COc1ccc2[nH]cc(CCNc3ccnc(-c4c(C)noc4C)n3)c2c1,-2%,nt,nt,nt,nt,nt
O=C(c1ccccc1)C(Cl)C(c1ccccc1)C1(Cl)CCCCC1=O (stereo not given),?,nt,nt,-15,nt,nt
COc1cccc(Cn2nnc(C(=O)Nc3cc(C)ccc3C)c2N)c1,-15%,16µM*,-4%,4,7%,4%
COc1ccc(NC2=C(Cl)C(=O)N(CCc3ccccc3)C2=O)c(OC)c1,10%,1%,0%,0,3%,13µM*
Cc1nc2sccn2c1-c1csc(Nc2ccccc2Cl)n1,?,nt,nt,9,nt,nt
CC[C@]12c3[nH]c4ccc(Cl)cc4c3CCN1C(=O)[C@@H](CC(=O)NCC13CC4CC(CC(C4)C1)C3)C[C@@H]2C(=O)N1CCN(C(=O)C2CC2)CC1,40µM*,23µM*,-29%,-3,2%,-1%
COC(=O)C1=C(C)N(C)C(=S)NC1c1ccc(Cl)cc1 (stereo not given),?,-2%,3%,-1,-13%,4%
Fc1ccc(CN2CCCN(Cc3nnsc3Cl)CC2)cc1,14%,nt,nt,11,nt,nt
S=C(NCCCCc1ccccc1)Nc1cccc(Cl)c1Cl,25µM*,nt,nt,-2,nt,nt
COc1ccc(C(=O)NC(C)c2ccccc2)cc1Br (stereo not given),4%,-16%,3%,-12,3%,0%
Cc1ccccc1S(=O)(=O)N1C(c2ccc(Cl)c(Cl)c2)CC=C(C(=O)O)C1c1cccc(Br)c1 (stereo not given),50µM*,nt,nt,-21,nt,nt
CC(C)Oc1ccccc1C1CC(=O)Nc2cc3c(cc21)OCCO3 (stereo not given),?,8.2µM*,?,7,-4%,-1%
S=C(NCc1ccccc1)N/N=C/c1ccc(OCCOc2ccc(Br)cc2)cc1,-11%,nt,nt,-3,nt,nt
Cc1cccc(N2CCN(S(=O)(=O)c3ccc(-c4ccc(=O)[nH]n4)o3)CC2)c1C,-11%,13µM*,?,0,5%,-1%
Cc1ccccc1C(=O)Cn1c(=O)n(CCc2ccccc2)c(=O)c2sccc21,?,nt,nt,6,nt,nt
C=C(C)c1cccc(C(C)(C)NC(=O)Nc2ccc(OC)nc2)c1,4%,?,12µM*,13,19%,-1%
N/C(=N\OC(=O)c1ccco1)c1cccc(Br)c1,-15%,?,0%,-3,-12%,4.5µM*
C[N+]1(CC(=O)OCCCC2CCCCC2)CCOCC1,11µM*,nt,nt,2,nt,nt
CNC(=O)c1ccc(C2Nc3cc(C(F)(F)F)ccc3S(=O)(=O)N2)cc1 (stereo not given),?,nt,nt,10,nt,nt
O=C(COC(=O)c1ccc(Cl)nc1)Nc1cccc(S(=O)(=O)N2CCCCC2)c1,-14%,7%,10%,-1,8%,0%
Cc1ccc(C(=O)NCC(=O)NCC#Cc2cccc(C(F)(F)F)c2)cc1,-24%,nt,nt,6,nt,nt
COCCn1c(SCc2csc(-c3ccccc3)n2)nc2ccccc21,-4%,21µM*,-22%,5,14%,1%
COc1cccc(NC(=O)C2CCC(CNS(=O)(=O)c3ccc4c(c3)CC(C)N4C(C)=O)CC2)c1 (stereo not given),-9%,21µM*,0%,-7,18%,6%
COc1cc(C2CC(=O)N(CC(=O)Nc3ccccc3C)c3ccccc3S2)cc(OC)c1OC (stereo not given),-13%,nt,nt,0,nt,nt
CC1(C)CC(=O)C2=C(C1)Nc1ccccc1NC2c1cccc(F)c1 (stereo not given),11µM*,21%,4%,2,-1%,-1%
